Hits are enriched below; roughly 12% of the tested compounds scored in any of these assays.
G9a inh: G9a (human) methyltransferase inhibition; Q96KQ7; G9a H3K9 monomethylation, AlphaScreen, 2 h; Potency, µM (top dose mostly 102 µM), inactives show top-dose activity, negative = inhibition, usual class: inhibitors; 350,000 tested, 8.8% active; note: % is set by controls: 0 for no effect and ±100 for the full control effect; nearly all actives have a fitted effect of over 75% in size
Target sequence (Q96KQ7 913-1193 limits assumed): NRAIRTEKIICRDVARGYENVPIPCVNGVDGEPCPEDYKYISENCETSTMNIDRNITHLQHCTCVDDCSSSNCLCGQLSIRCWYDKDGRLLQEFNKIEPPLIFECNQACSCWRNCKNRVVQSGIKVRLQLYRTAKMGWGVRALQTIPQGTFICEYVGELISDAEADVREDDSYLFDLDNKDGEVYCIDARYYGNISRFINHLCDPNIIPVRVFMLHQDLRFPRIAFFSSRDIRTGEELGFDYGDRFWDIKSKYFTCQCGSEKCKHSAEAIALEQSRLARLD
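Quantitative HTS format: methyltransferase activity on a biotin-tagged H3K9 peptide is measured by AlphaScreen, using a rabbit anti-monomethyl-H3K9 antibody with streptavidin donor and anti-IgG acceptor beads. Final levels are 20 nM enzyme, 500 nM peptide, 20 uM SAM; 2 h RT.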
HP1b binding inh: HP1-beta chromodomain-methylated histone interaction inhibition | P83916 | AlphaScreen HP1-beta / biotin-H3K9me3 peptide binding | Potency, µM (doses to about 114 µM), for the others: top-dose activity change, negative = inhibition, usual class: inhibitors | 390,000 tested, 0.56% active | AID 540317; note: nearly all actives have a fitted effect of over 70% in size
Target sequence (P83916 whole entry, looked up): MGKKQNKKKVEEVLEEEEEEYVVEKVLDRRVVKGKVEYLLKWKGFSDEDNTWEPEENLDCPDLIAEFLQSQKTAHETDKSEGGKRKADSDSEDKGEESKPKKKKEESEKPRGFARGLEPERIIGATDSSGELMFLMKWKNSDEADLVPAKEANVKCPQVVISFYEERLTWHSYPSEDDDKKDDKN
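AlphaScreen: HP1-beta (50 nM) preformed 30 min with biotin-H3(1-18)K9me3 peptide (50 nM) in PBS pH 7.4, 0.01% Tween-20. Compound added for 30 min at RT, then streptavidin donor/nickel chelate acceptor beads (10 ug/mL) for 30 min.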
BAZ2B block: BAZ2B (human) inhibition; 360,000 tested, 4.4% active; AlphaScreen BAZ2B-H3K14Ac peptide displacement; Potency, µM (series often up to 114 µM), for inactives: at the highest dose activity change, negative = inhibition, usual class: inhibitors; Q9UIF8; note: % is set by controls: 0 for no effect and ±100 for the full control effect; nearly all actives have a fitted effect of over 60% in size
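Inhibition is scored as reduced AlphaScreen emission. The BAZ2B/b-H3(5-23)K14Ac complex (50 nM each) in PBS pH 7.4, 0.01% Tween-20 meets compound (up to 110 uM) for 30 min at RT before bead addition.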
Sfp PPTase inh: blocks B. subtilis Sfp PPTase activity | AID 1490 | 310,000 tested, 3.5% active | Biochemical Sfp PPTase activity, qHTS | Potency, µM, without a hit: largest response in the series, negative = inhibition, actives largely listed as inhibitors;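 note: the enzyme is Sfp with the accession as filed and its product quenches rhodamine fluorescence; 0% = enzyme reaction without inhibitor and -100% = no enzyme wells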
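With Hepes-Na pH 7.6 buffer containing 10 mM MgCl2, Sfp (15 nM) modified BHQ-2-YbbR (12.5 uM) using rhodamine-CoA (5 uM). Two reads 30 minutes apart at 525/598 nm yielded each well's rate.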
JMJD2A Tudor inh: inhibitors of human JMJD2A Tudor domain. AlphaScreen JMJD2A-Tudor / H3K4me3 peptide binding. 390,000 tested, 4.4% active. Potency, µM (series often up to 114 µM), inactives show at the top dose activity change, negative = inhibition, most hits filed as inhibitors. O75164; note: % is set by controls: 0 for no effect and ±100 for the full control effect; nearly all actives have a fitted effect of over 50% in size
* hit, by the source's call; ? = inconclusive; . = not tested or not shown; [ ] = dose if it differs, or a comment. Calls come from the whole dose curve; as a rule, active = well fitted curve in the direction sought with a large enough effect; inconclusive = small, poorly fitted or top-dose-only effect, or another doubt; inactive = no such curve, though single readings can be large; an effect the other way counts as inactive or inconclusive. Potency is the fitted concentration of half-maximal effect.

SMILES	G9a inh	HP1b binding inh	BAZ2B block	Sfp PPTase inh	JMJD2A Tudor inh
COc1cc(/C=C(\C(=O)O)c2ccc(S(=O)(=O)N3CCCC3)s2)cc(OC)c1	50µM*	11%	-39%	.	-16%
Cn1c(C(=O)N2CCCC(C(=O)NCc3ccc4c(c3)OCO4)C2)cc2sccc21 (stereo not drawn)	50µM*	10%	?	4%	-13%
O=C1C2CC=C(Cl)CC2C(=O)N1CCN1CCOCC1 (stereo not drawn)	-7%	34%	4%	11%	6%
CCOC(=O)c1c(C(=O)OCC)c(C)n(N2C(=O)CSC2=S)c1C	-35%[59 µM]	15%	-37%	16µM*	-16%
O=c1c2ccccc2nc(-c2ccco2)n1Cc1ccccc1	?	24%	?	-11%	-8%
CSCCC(NC(=O)c1ccccc1Cl)C(=O)NCCOc1ccccc1 (stereo not drawn)	4%[0.501 µM]	19%	-4%	.	-9%
CC(C)c1nnc(NC(=O)CCC(=O)Nc2ccccc2)s1	.	25%	1%	7%	-10%
O=C(NNc1ccc([N+](=O)[O-])cc1)c1ccccc1Cl	?	17%	-4%	-27%	-19%
CN(C)c1ccc(CNc2ncnc3sccc23)cc1	13µM*	3%	-36%	-6%	-35%
COCCOC(=O)C1=C(C)NC(SCC(=O)NC(C)(C)C)=C(C#N)C1c1ccco1 (stereo not drawn)	-9%[59 µM]	27%	-4%	4%	89µM*
Cn1cccc1CC(=O)NNC(=S)Nc1ccc(F)cc1	?	12%	-12%	8%	?
CCN(c1ccc(NC(=O)c2ccc(N3CCCC3=O)cc2)cc1)C(C)C	3.5µM*	-2%	-25%	.	-16%
O=C(Nc1ccc(C(=O)O)cc1)/C(=C\c1ccco1)NC(=O)c1ccc(Br)o1	35µM*	?	-2%	50µM*	?
COc1cc(C2C(C(=O)Nc3ccccc3)=C(C)Nc3nnnn32)cc(OC)c1OC (stereo not drawn)	0%[59 µM]	24%	-1%	.	-11%
COc1ccc(C2(CNC(C)=O)CCCC2)cc1OC	-43%[0.0925 µM]	24%	1%	8%	7%
O=c1cc2oc3cc(O)c(O)cc3c(-c3ccccc3[N+](=O)[O-])c-2cc1O	1.4µM*	0.79µM*	1.1µM*	35µM*	0.71µM*
O=C1CS/C(=C\[N+](=O)[O-])N1c1ccccc1	51%[12.7 µM]	4%	?	-5%	-31%
CN(c1ccccc1)c1nc(N)c([N+](=O)[O-])c(NC2CCCCC2)n1	-11%	3%	-26%	7%	-24%
COc1cccc(C(=O)Nc2nnc(-c3cccs3)s2)c1	10µM*	9%	-4%	-15%	3%
N#Cc1nc(COc2ccccc2)oc1N1CCOCC1	-3%[12.7 µM]	21%	-5%	-1%	3%
COc1ccc2oc(-c3ccco3)cc(=O)c2c1	45µM*	63%	-18%	?	3%[11.4 µM]
CC1Nc2ccccc2C(=O)N1NS(C)(=O)=O (stereo not drawn)	-23%	8%	6%	15%	8%[11.4 µM]
Cc1cc(Nc2ccccc2)nc(NCc2ccccc2)n1	3%[59 µM]	3%	-13%	25µM*	-25%
C/C(=N\OCC(=O)Nc1nc2ccccc2s1)c1ccccc1	-12%[59 µM]	40%	-6%	12%	-3%
COc1ccc(CN(Cc2ccccn2)S(=O)(=O)c2ccc(-n3cnnn3)c(OC)c2)cc1	50µM*	30%	-33%	4%	-13%
COc1ccc(S(=O)(=O)Nc2cc3c4c(c2)C(C)C(=O)N4CCC3)cc1OC (stereo not drawn)	45µM*	9%	9%	.	-14%
C#CCNC(=O)C1=C[C@H](C2CCCCC2)[C@@H](CCCO)[C@H](OCC)O1	4%[12.7 µM]	70%	-4%	-1%	-6%
Nc1nc(NCC2CCCO2)nc(Nc2cccc(Cl)c2)c1[N+](=O)[O-] (stereo not drawn)	2%	35%	-4%	-2%	-19%
